# From PubChem BioAssay (NCATS)
# Records with an inconclusive call do not appear. Activity calls are given as the source filed them. Unless noted, calls follow the shape of the dose curve; as a rule, active = well fitted curve in the direction sought with a large enough effect; inconclusive = small, poorly fitted or top-dose-only effect, or another doubt; inactive = no such curve, though single readings can be large; an effect the other way counts as inactive or inconclusive.
# What was measured:
# [1] = target: Estrogen receptor (Homo sapiens) (UniProt P03372); experiment: qHTS assay for small molecule agonists of estrogen receptor alpha signaling (AID 588514; calls by dose curve;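 also: 0% = vehicle only and 100% = reference agonist; nearly all actives have a fitted effect of over 70% in size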)
# Outline: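 Fluorescence from CCF4 cleavage reports ER-alpha-driven beta-lactamase expression in HEK 293 cells treated 18 hrs at 37 C. Data normalized to 17-beta-estradiol (20 nM) and DMSO, fitted to Hill equation.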
# [2] = target: Vitamin D3 receptor (Homo sapiens) (UniProt P11473); experiment: qHTS assay for small molecule antagonists of vitamin D receptor signaling (AID 588541; calls by dose curve;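 also: receptor activated by calcitriol during compound treatment; series mostly up to about 77 µM; % is scaled to controls: 0 for no effect and ±100 for the full control effect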)
# Outline: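 VDR-UAS-bla HEK293T cells (2000/well, 2% charcoal-stripped FBS) were treated with titrated compounds plus 1-alpha,25-dihydroxyvitamin D3 (50 nM or 3 nM final) for 16 h at 37 C. CCF4 beta-lactamase fluorescence was read; Hill fits gave IC50.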
# [3] = target: Vitamin D3 receptor (Homo sapiens) (UniProt P11473); experiment: qHTS assay for small molecule agonists of vitamin D receptor signaling (AID 588543; calls by dose curve;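 also: 0% = DMSO basal and 100% = reference agonist control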)
# Outline: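 β-lactamase reporter, VDR-UAS-bla HEK293T, agonist mode. Cells plated 5 h at 37 °C, compound titration 16 h at 37 °C, CCF4 dye 2 h RT, ratio 460/530 nm. Hill fit → EC50, efficacy vs 50 nM 1α,25-(OH)2D3.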
# [4] = target: Thyroid hormone receptor beta (Homo sapiens) (UniProt P10828); experiment: qHTS assay for small molecule agonists of thyroid hormone receptor beta signaling (AID 588545; calls by dose curve)
# Outline: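 Agonist activity was read as beta-lactamase CCF4 fluorescence (405 ex, 460/530 em), scaled between DMSO (0%) and 10 nM T3 (100%), then Hill-fitted for EC50 and efficacy. HEK 293 TR-UAS-bla cells in 2% charcoal/dextran FBS medium were exposed 18 h at 37 C.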
# [5] = qHTS assay for small molecule antagonists of retinoid X receptor alpha signaling (AID 588546; active = well fitted inhibition curve with a large enough effect in the signal ratio, with a control signal flat, not every such curve was filed as active; the % refers to the signal ratio;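 also: cells stimulated with 9-cis-retinoic acid as agonist; % is scaled to controls: 0 for no effect and ±100 for the full control effect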); settings: HEK293T RXRa-UAS-bla, beta-lactamase ratio, antagonist mode; measured here: W530 green channel, cytotoxicity proxy
# Outline: (§1)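 Beta-lactamase reporter inhibition, read as CCF4 fluorescence ratio (ex 405, em 460/530 nm) after 2 h at RT. HEK293T UAS-bla cells, 2500/well, were stimulated with 9-cis-RA at 500 or 100 nM final alongside test compound for 18 h at 37 C.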
# [6] = target: Retinoic acid receptor RXR-alpha (Homo sapiens) (UniProt P19793); experiment: as above; settings: HEK293T RXRa-UAS-bla, beta-lactamase ratio, antagonist mode
# Outline: as §1
# [7] = qHTS assay for environmental chemicals that activate the Aryl hydrocarbon Receptor (AhR) signaling pathway (AID 651777); settings: 1A2-DRE human hepatoma cells, luciferase, 24 h; activation: stronger effect = higher value; also: % of control where 0% means no effect; nearly all actives have a fitted effect of over 15% in size
# Outline: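 Quantitative HTS in stably transfected human liver-derived cells whose luciferase gene sits downstream of the CYP1A2 promoter and dioxin response element. After 24 hr exposure at 37 C, One-Glo luminescence was measured.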
# [8] = target: Peroxisome proliferator-activated receptor alpha (Homo sapiens) (UniProt Q07869); experiment: qHTS assay for small molecule agonists of the peroxisome proliferator-activated receptor alpha (PPARalpha) signaling pathway (AID 651778); settings: PathHunter PPARalpha complementation, chemiluminescence, 6 h; max response: stronger effect = higher value; also: % of control where 0% means no effect
# Outline: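 Cells plated at 2,000/well and held overnight at 37 C, 5% CO2, then compound added by pin tool for 6 hr; after PathHunter detection reagent and 60 min at room temperature, chemiluminescence from enzyme complementation was read.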
# [9] = qHTS assay for small molecule agonists of the antioxidant response element (ARE) signaling pathway measured by Nrf2-dependant transcriptional activity (AID 720636; active = well fitted curve in the direction sought with a large enough effect in the repeat runs; an effect the other way counts as inactive or inconclusive; also: % of control where 0% means no effect)
# Outline: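 Quantitative HTS format in HepG2 cells stably expressing an ARE-luciferase reporter; 16 hr compound treatment at 37 C, luciferase signal detected with ONE-Glo.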
# [10] = qHTS assay for small molecule agonists of the antioxidant response element (ARE) signaling pathway measured by Nrf2-dependant transcriptional activity - cell viability counter screen (AID 720653; active = well fitted curve in the direction sought with a large enough effect in the repeat runs; an effect the other way counts as inactive or inconclusive; also: % is scaled to controls: 0 for no effect and ±100 for the full control effect); settings: ARE-bla HepG2 viability, CellTiter-Glo ATP luminescence, 16 h; max response: stronger effect = lower value
# Outline: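 ARE-bla HepG2 cells (2,000/well) rested 5 hrs at 37C/5% CO2, then exposed to compounds in DMSO for 16 hrs. Viability was read in the same wells as intracellular ATP by luminescence, 30 min at room temperature after reagent addition.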
# [11] = qHTS assay for cell viability of HEK293 cells (AID 743288); settings: ATP luminescence (CellTiter-Glo), 18 h; max response: stronger effect = lower value; also: nearly all actives have a fitted effect of over 50% in size; also: potency is read from the fitted curve at half-maximal effect
# Outline: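 ATP luminescence (CellTiter-Glo) reports metabolically competent cell number after parental HEK293 cells, 2,000/well, were treated with DMSO-dissolved compounds for 18 h at 37 C; reagent incubation 30 min, room temperature.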
# [12] = qHTS assay for cell viability of the p53RE-bla HCT-116 cell line (AID 743292); also: nearly all actives have a fitted effect of over 55% in size; also: potency is read from the fitted curve at half-maximal effect
# Outline: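 Viability of compound-treated p53RE-bla HCT-116 cells is taken from ATP-dependent luciferase luminescence. Treatment lasts 16 h at 37 C after a 5 h settling period; detection follows 30 min at room temperature.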
# [13] = target: Nuclear receptor subfamily 1 group I member 2 (Rattus norvegicus) (UniProt Q9R1A7); experiment: qHTS assay for small molecule activators of the rat pregnane X receptor (rPXR) signaling pathway (AID 651751; call rule not given here; also: 0% is about no effect); settings: rPXR reporter cells, luciferase (One-Glo), 24 h
# [14] = qHTS assay for small molecule activators of the human pregnane X receptor (PXR) signaling pathway (AID 720659; call rule not given here; also: 0% is about no effect)
# [15] = qHTS assay for small molecule activators of the nuclear factor-kappa B (NF-kB) signaling pathway (AID 651749; active = well fitted activation curve with a large enough effect in the signal ratio; the % refers to the signal ratio; also: series mostly up to about 77 µM; % of control where 0% means no effect); settings: NF-kB-bla ME-180 cells, beta-lactamase FRET ratio, 16 h; activation: stronger effect = higher value
# Outline: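 Beta-lactamase reporter expression, controlled by NF-kB response elements in ME-180 cells, was quantified fluorometrically via FRET disruption; cells at 2,000/well had been incubated with 23 nL test compound for 16 hr.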
# [16] = target: Glucocorticoid receptor (Homo sapiens) (UniProt P04150); experiment: qHTS assay for small molecule agonists of glucocorticoid receptor signaling (AID 588532; active = well fitted curve in the direction sought with a large enough effect in the signal ratio, with a control signal flat; the % refers to the signal ratio;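 also: 100% = dexamethasone at 0.1 µM and 0% = DMSO only wells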); settings: HeLa MMTV-bla, beta-lactamase ratio, agonist, 18 h; stronger effect = higher value; percent of dexamethasone control, DMSO zero
# Outline: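 Titration series, up to 92 uM, applied to GRE-bla HeLa cells for 18 h at 37 C. Detection by CCF4 FRET substrate after 2 h at RT.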
# [17] = target: Glucocorticoid receptor (Homo sapiens) (UniProt P04150); experiment: qHTS assay for small molecule antagonists of glucocorticoid receptor signaling (AID 588533; active = well fitted inhibition curve with a large enough effect in the signal ratio, with a control signal flat, not every such curve was filed as active; the % refers to the signal ratio;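 also: cells stimulated with 2 nM dexamethasone as agonist; % is scaled to controls: 0 for no effect and ±100 for the full control effect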)
# Outline: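 Antagonist-mode qHTS: compound titrations added to GRE-bla HeLa cells, then dexamethasone 2 nM final; 18 h, 37 C. CCF4 FRET fluorescence normalized to dexamethasone and DMSO; IC50 from Hill fit.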
# [18] = target: Peroxisome proliferator-activated receptor gamma (Homo sapiens) (UniProt P37231); experiment: qHTS assay for small molecule agonists of peroxisome proliferator-activated receptor gamma signaling (AID 588536; active = well fitted curve in the direction sought with a large enough effect in the signal ratio, with a control signal flat, not every such curve was filed as active; the % refers to the signal ratio;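 also: 0% = DMSO basal wells and 100% = rosiglitazone at 2 µM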)
# Outline: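 Beta-lactamase reporter read-out: CCF4 fluorescence (ex 405, em 460/530 nm) after 2 h at RT. HEK293 GeneBLAzer cells were treated for 16 h at 37 C. Hill fits gave EC50 and efficacy versus 2 uM rosiglitazone (100%) and DMSO (0%).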
# [19] = qHTS assay for small molecule agonists of retinoid X receptor alpha signaling (AID 588544; calls by dose curve;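 as to activation: 0% = DMSO basal wells and 100% = reference agonist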); settings: HEK293T RXRa-UAS-bla, beta-lactamase reporter, 18 h; 530 nm emission
# [20] = target: Retinoic acid receptor RXR-alpha (Homo sapiens) (UniProt P19793); experiment: as above
# Sequence of Thyroid hormone receptor beta (Homo sapiens) (P10828 whole entry, looked up): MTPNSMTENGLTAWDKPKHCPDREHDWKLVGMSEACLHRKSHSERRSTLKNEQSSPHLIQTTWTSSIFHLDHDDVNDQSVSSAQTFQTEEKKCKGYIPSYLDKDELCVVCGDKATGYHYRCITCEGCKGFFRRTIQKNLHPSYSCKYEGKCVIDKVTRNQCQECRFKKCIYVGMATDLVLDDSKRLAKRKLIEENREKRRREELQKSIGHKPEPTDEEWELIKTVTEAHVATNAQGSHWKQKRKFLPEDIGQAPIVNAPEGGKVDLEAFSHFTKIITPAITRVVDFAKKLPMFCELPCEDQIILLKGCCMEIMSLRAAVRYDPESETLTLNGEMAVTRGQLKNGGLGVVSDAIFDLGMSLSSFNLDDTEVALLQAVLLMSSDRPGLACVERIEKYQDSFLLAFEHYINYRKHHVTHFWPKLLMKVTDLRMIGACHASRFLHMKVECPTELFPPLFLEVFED
# Sequence of Estrogen receptor (Homo sapiens) (P03372 whole entry, looked up): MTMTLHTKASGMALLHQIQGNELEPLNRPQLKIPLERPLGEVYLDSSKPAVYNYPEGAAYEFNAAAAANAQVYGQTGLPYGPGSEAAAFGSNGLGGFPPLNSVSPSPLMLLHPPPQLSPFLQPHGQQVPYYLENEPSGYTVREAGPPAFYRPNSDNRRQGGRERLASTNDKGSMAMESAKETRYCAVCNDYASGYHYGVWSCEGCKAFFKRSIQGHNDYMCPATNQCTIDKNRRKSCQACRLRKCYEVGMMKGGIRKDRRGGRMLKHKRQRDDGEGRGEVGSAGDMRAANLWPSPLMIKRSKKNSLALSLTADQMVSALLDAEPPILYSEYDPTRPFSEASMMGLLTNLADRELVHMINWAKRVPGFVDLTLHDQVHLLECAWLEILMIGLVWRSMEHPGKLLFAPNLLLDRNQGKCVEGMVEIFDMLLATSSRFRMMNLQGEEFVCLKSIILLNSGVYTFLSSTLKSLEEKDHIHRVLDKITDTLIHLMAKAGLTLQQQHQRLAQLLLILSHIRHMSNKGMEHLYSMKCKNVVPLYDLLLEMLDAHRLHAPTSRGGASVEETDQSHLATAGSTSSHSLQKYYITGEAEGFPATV
# Sequence of Nuclear receptor subfamily 1 group I member 2 (Rattus norvegicus) (Q9R1A7 whole entry, looked up): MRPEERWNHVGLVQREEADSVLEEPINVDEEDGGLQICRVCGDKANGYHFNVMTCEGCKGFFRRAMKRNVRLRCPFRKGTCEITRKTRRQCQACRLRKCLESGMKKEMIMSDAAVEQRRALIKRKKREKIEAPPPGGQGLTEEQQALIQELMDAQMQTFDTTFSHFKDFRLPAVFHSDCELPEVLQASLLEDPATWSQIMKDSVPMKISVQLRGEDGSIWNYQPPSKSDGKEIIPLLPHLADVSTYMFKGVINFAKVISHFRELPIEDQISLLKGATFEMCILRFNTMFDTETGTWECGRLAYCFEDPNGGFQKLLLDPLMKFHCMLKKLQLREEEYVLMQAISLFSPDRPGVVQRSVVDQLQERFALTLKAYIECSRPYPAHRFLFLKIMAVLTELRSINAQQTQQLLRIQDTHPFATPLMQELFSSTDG
# Sequence of Vitamin D3 receptor (Homo sapiens) (P11473 whole entry, looked up): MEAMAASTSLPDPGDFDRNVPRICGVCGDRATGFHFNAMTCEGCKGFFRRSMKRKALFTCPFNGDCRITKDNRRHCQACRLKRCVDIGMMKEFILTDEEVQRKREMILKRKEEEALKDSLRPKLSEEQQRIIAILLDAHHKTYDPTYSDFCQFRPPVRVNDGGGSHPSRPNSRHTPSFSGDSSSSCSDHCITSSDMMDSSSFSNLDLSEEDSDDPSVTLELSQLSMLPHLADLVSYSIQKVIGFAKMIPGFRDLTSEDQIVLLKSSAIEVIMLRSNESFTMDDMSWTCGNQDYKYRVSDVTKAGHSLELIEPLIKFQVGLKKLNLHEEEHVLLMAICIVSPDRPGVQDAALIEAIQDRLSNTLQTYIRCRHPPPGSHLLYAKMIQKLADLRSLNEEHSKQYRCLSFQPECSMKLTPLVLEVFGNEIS
# Sequence of Peroxisome proliferator-activated receptor alpha (Homo sapiens) (Q07869 whole entry, looked up): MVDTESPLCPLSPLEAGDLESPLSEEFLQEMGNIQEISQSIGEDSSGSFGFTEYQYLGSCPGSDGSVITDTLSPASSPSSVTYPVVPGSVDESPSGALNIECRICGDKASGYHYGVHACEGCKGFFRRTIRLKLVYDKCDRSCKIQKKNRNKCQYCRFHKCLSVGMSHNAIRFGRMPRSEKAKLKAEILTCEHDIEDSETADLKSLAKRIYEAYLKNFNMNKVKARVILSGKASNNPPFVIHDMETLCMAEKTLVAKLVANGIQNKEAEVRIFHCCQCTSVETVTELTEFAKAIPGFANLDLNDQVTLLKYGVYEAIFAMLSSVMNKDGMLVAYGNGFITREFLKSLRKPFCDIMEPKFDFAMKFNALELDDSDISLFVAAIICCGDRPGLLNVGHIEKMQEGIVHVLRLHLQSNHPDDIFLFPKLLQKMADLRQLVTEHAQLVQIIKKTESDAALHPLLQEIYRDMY
# Sequence of Retinoic acid receptor RXR-alpha (Homo sapiens) (P19793 whole entry, looked up): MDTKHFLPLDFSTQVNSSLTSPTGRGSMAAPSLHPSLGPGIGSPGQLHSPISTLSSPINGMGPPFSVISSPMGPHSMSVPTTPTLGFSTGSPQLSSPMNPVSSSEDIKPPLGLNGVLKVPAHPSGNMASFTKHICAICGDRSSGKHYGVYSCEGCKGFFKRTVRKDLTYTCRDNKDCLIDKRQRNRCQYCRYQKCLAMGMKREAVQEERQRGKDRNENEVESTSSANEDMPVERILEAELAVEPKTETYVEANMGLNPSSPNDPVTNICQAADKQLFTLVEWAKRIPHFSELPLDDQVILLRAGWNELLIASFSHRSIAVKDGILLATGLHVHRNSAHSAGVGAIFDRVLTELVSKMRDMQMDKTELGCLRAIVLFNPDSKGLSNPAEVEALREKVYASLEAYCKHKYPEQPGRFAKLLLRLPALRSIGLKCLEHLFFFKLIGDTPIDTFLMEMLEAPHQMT
# Sequence of Glucocorticoid receptor (Homo sapiens) (P04150 whole entry, looked up): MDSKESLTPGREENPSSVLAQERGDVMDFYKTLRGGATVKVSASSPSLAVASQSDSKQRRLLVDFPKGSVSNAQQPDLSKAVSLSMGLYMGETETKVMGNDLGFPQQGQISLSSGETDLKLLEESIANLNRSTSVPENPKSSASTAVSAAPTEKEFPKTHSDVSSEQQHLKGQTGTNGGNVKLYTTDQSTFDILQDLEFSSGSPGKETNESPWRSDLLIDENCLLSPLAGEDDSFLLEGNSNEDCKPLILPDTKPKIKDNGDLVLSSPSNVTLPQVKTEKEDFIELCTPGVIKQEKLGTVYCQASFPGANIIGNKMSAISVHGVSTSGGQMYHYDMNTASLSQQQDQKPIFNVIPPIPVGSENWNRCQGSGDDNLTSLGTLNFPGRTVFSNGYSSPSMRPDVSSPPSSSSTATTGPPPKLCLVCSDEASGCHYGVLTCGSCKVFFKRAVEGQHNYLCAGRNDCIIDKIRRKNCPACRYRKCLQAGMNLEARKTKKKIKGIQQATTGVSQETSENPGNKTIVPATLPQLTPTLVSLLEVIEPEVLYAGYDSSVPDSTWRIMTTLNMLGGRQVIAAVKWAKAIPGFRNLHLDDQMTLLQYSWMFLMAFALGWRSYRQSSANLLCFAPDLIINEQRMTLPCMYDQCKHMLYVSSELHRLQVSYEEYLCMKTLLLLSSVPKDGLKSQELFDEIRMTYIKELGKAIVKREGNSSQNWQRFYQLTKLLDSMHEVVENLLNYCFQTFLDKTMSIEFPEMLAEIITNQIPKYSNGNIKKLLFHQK
# Sequence of Peroxisome proliferator-activated receptor gamma (Homo sapiens) (P37231 whole entry, looked up): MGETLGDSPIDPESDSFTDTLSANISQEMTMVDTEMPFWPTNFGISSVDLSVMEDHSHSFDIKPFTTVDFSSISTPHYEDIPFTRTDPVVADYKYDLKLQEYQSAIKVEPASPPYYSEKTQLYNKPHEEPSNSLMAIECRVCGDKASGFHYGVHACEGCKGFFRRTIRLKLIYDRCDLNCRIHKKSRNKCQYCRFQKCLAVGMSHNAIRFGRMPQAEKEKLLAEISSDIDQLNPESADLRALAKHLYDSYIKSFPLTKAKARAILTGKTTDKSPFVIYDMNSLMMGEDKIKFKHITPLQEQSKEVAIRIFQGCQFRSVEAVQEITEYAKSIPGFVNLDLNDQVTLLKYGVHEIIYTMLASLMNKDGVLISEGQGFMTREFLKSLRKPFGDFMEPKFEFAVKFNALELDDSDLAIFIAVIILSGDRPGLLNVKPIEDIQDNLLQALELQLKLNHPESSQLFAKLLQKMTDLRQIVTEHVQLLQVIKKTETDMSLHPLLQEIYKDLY
compound,measurement,setting,value
COC(=O)C(C)Oc1ccc(Oc2ncc(C(F)(F)F)cc2Cl)cc1 (centres undefined),Potency,[1],inactive
same,Potency,[2],inactive
same,outcome,[3],inactive
same,Potency,[4],inactive
same,max response,[5],5.42%
same,max response,[6],-74.4% (inactive)
same,activation,[7],0.251% (inactive)
same,max response,[8],0.508% (inactive)
same,Potency,[9],inactive
same,max response,[10],-10.2% (inactive)
same,max response,[11],-21.9% (inactive)
same,Potency,[12],inactive
same,max response,[13],-3.2% (inactive)
same,outcome,[14],inactive
CCN(Cc1cccc(S(=O)(=O)O)c1)c1ccc(C(=C2C=CC(=[N+](CC)Cc3cccc(S(=O)(=O)[O-])c3)C=C2)c2ccccc2)cc1,Potency,[1],inactive
same,Potency,[4],inactive
same,max response,[5],16.5%
same,max response,[6],8.46% (inactive)
same,activation,[15],-0.828% (inactive)
same,activation,[7],-1.94% (inactive)
same,max response,[8],-3.93% (inactive)
same,max response,[10],-9.88% (inactive)
same,max response,[11],-13.6% (inactive)
same,Potency,[12],inactive
same,max response,[13],-0.0295% (inactive)
same,outcome,[14],inactive
O=S(=O)(O)c1ccc(N=Nc2cc(S(=O)(=O)O)c3ccccc3c2O)c2ccccc12,activation,[16],-5.27% (inactive)
same,Potency,[17],inactive
same,outcome,[18],inactive
same,Potency,[2],inactive
same,outcome,[3],inactive
same,max response,[19],-24.8%
same,Potency,[20],inactive
same,Potency,[4],inactive
same,max response,[5],4.4%
same,max response,[6],4.36% (inactive)
same,activation,[15],0.356% (inactive)
same,activation,[7],3.98% (inactive)
same,max response,[8],-9.4% (inactive)
same,Potency,[9],inactive
same,Potency,[11],44.7 µM (active)
same,Potency,[12],39.8 µM (active)
same,max response,[13],-7.09% (inactive)
same,outcome,[14],inactive
C=CCCCCCCCCCCCC,activation,[16],9.05% (inactive)
same,Potency,[17],inactive
same,outcome,[18],inactive
same,Potency,[2],inactive
same,outcome,[3],inactive
same,max response,[19],-6.65%
same,Potency,[20],inactive
same,Potency,[4],inactive
same,max response,[5],-3.7%
same,max response,[6],10.9% (inactive)
same,activation,[7],0.249% (inactive)
same,Potency,[9],inactive
same,max response,[10],1.55% (inactive)
same,Potency,[12],inactive
same,max response,[13],1.46% (inactive)
same,outcome,[14],inactive
O=C(O)C1(C(=O)Nc2ccc(Cl)cc2Cl)CC1,Potency,[2],inactive
same,outcome,[3],inactive
same,Potency,[4],inactive
same,max response,[5],8.82%
same,max response,[6],9.68% (inactive)
same,activation,[15],-1.09% (inactive)
same,max response,[8],0.116% (inactive)
same,max response,[10],-1.63% (inactive)
same,max response,[11],-9.45% (inactive)
same,Potency,[12],inactive
same,outcome,[14],inactive
O=C=NCCCCCCN=C=O,Potency,[1],inactive
same,outcome,[18],inactive
same,Potency,[2],inactive
same,outcome,[3],inactive
same,max response,[19],-10.7%
same,Potency,[20],inactive
same,Potency,[4],inactive
same,max response,[5],-6.96%
same,max response,[6],-6.2% (inactive)
same,activation,[15],0.731% (inactive)
same,max response,[8],-1.66% (inactive)
same,Potency,[9],inactive
same,max response,[11],-9.94% (inactive)
same,Potency,[12],inactive
same,max response,[13],-0.542% (inactive)
same,outcome,[14],inactive
CCCCC(CC)COC(=O)c1ccc(C(=O)OCC(CC)CCCC)cc1 (centres undefined),outcome,[18],inactive
same,max response,[19],-8.11%
same,Potency,[20],inactive
same,max response,[5],-7.23%
same,max response,[6],5.51% (inactive)
same,activation,[7],-2.7% (inactive)
same,Potency,[9],inactive
same,max response,[10],-17% (inactive)
same,max response,[11],-13.5% (inactive)
same,Potency,[12],inactive
same,max response,[13],-0.0794% (inactive)
same,outcome,[14],inactive
